In paper PMC11006913:
Substitutions are numbered along the chain they refer to.

What was measured:
Assay in all cases: PBM; 200 nM protein, PBS
Conditions in all cases: dsDNA, one strand shown
CRX [1] = biological target: CRX (Homo sapiens, UniProt O43186 26-111)
CRX [2] = biological target: CRX (Homo sapiens, UniProt O43186 26-111, E42D)
CRX [3] = biological target: CRX (Homo sapiens, UniProt O43186 26-111, R41L)
NKX2-4 [4] = biological target: T1, NKX2-4 (Homo sapiens, UniProt Q9H2Z4 175-261, P217L)
T1 sequence: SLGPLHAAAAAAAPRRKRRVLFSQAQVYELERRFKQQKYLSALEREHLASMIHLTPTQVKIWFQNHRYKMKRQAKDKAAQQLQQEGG

HOXC9 [5] = biological target: HOXC9 (Homo sapiens, UniProt P31274 178-260, K195R)
Sequence of HOXC9 (Homo sapiens, UniProt P31274 178-260, K195R) (P31274 178-260 K195R): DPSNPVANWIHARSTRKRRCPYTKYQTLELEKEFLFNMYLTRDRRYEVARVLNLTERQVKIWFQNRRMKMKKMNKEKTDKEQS

NKX2-4 [6] = biological target: T2, NKX2-4 (Homo sapiens, UniProt Q9H2Z4 175-261, T231S)
T2 sequence: T1 sequence with L43P, T57S

NKX2-4 [7] = biological target: T3, NKX2-4 (Homo sapiens, UniProt Q9H2Z4 175-261)
T3 sequence: T1 sequence with L43P

NKX2-6 = biological target: T4, NKX2-6 (Homo sapiens, UniProt A6NCS4 118-204, R150C)
T4 sequence: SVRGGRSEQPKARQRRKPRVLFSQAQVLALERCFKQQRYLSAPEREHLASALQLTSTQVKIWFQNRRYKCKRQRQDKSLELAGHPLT

HOXC9 [8] = biological target: HOXC9 (Homo sapiens, UniProt P31274 178-260)
Sequence of HOXC9 (Homo sapiens, UniProt P31274 178-260) (P31274 178-260): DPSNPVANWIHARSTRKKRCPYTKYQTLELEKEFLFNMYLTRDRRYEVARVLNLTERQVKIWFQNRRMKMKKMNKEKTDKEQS

ALX1 [9] = biological target: ALX1 (Homo sapiens, UniProt Q15699 118-204, L144V)
Sequence of ALX1 (Homo sapiens, UniProt Q15699 118-204, L144V) (Q15699 118-204 L144V): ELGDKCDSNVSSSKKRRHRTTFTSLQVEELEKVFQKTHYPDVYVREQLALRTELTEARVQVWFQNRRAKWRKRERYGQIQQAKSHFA

HOXC9 [10] = biological target: HOXC9 (Homo sapiens, UniProt P31274 178-260, R193K)
Sequence of HOXC9 (Homo sapiens, UniProt P31274 178-260, R193K) (P31274 178-260 R193K): as the sequence (P31274 178-260) above, with R16K counted along it

ALX1 [11] = biological target: ALX1 (Homo sapiens, UniProt Q15699 118-204, L144R)
Sequence of ALX1 (Homo sapiens, UniProt Q15699 118-204, L144R) (Q15699 118-204 L144R): as the sequence (Q15699 118-204 L144V) above, with V27R counted along it

NKX2-4 [12] = biological target: T5, NKX2-4 (Homo sapiens, UniProt Q9H2Z4 175-261, R246Q)
T5 sequence: T1 sequence with L43P, R72Q

HOXC9 [13] = biological target: HOXC9 (Homo sapiens, UniProt P31274 178-260, R222W)
Sequence of HOXC9 (Homo sapiens, UniProt P31274 178-260, R222W) (P31274 178-260 R222W): as the sequence (P31274 178-260) above, with R45W counted along it

ALX1 [14] = biological target: ALX1 (Homo sapiens, UniProt Q15699 118-204)
Sequence of ALX1 (Homo sapiens, UniProt Q15699 118-204) (Q15699 118-204): as the sequence (Q15699 118-204 L144V) above, with V27L counted along it

SIX6 [15] = biological target: T6, SIX6 (Homo sapiens, UniProt O95475 114-200, L167I)
T6 sequence: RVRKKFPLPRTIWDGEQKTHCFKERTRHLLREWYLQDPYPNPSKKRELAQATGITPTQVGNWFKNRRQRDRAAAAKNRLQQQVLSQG

SIX6 [16] = biological target: T7, SIX6 (Homo sapiens, UniProt O95475 114-200, L143V)
T7 sequence: T6 sequence with L30V, I54L

SIX6 [17] = biological target: T8, SIX6 (Homo sapiens, UniProt O95475 114-200, H141N)
T8 sequence: T6 sequence with H28N, I54L

SIX6 [18] = biological target: T9, SIX6 (Homo sapiens, UniProt O95475 114-200, T165P)
T9 sequence: T6 sequence with T52P, I54L

SIX6 [19] = biological target: T10, SIX6 (Homo sapiens, UniProt O95475 114-200, L167M)
T10 sequence: T6 sequence with I54M

SIX6 [20] = biological target: T11, SIX6 (Homo sapiens, UniProt O95475 114-200, L143M)
T11 sequence: T6 sequence with L30M, I54L

SIX6 [21] = biological target: T12, SIX6 (Homo sapiens, UniProt O95475 114-200, L143I)
T12 sequence: T6 sequence with L30I, I54L

SIX6 [22] = biological target: T13, SIX6 (Homo sapiens, UniProt O95475 114-200, T165G)
T13 sequence: T6 sequence with T52G, I54L

SIX6 [23] = biological target: T14, SIX6 (Homo sapiens, UniProt O95475 114-200, T139Q)
T14 sequence: T6 sequence with T26Q, I54L

SIX6 [24] = biological target: T15, SIX6 (Homo sapiens, UniProt O95475 114-200, T165A)
T15 sequence: T6 sequence with T52A, I54L

SIX6 [25] = biological target: T16, SIX6 (Homo sapiens, UniProt O95475 114-200, L167V)
T16 sequence: T6 sequence with I54V

SIX6 [26] = biological target: T17, SIX6 (Homo sapiens, UniProt O95475 114-200)
T17 sequence: T6 sequence with I54L

SIX6 [27] = biological target: T18, SIX6 (Homo sapiens, UniProt O95475 114-200, T165I)
T18 sequence: T6 sequence with T52I, I54L

HOXB9 [28] = biological target: HOXB9 (Homo sapiens, UniProt P17482 171-250, T197M)
Sequence of HOXB9 (Homo sapiens, UniProt P17482 171-250, T197M) (P17482 171-250 T197M): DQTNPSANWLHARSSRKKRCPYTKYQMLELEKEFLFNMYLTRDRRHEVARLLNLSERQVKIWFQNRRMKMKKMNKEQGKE

HOXB9 [29] = biological target: HOXB9 (Homo sapiens, UniProt P17482 171-250)
Sequence of HOXB9 (Homo sapiens, UniProt P17482 171-250) (P17482 171-250): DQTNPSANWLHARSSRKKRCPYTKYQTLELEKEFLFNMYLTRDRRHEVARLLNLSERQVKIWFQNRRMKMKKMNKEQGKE

HOXB9 [30] = biological target: HOXB9 (Homo sapiens, UniProt P17482 171-250, R186Q)
Sequence of HOXB9 (Homo sapiens, UniProt P17482 171-250, R186Q) (P17482 171-250 R186Q): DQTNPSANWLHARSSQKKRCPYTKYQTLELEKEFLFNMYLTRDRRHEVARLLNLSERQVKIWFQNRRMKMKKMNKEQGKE

HOXB6 = HOXB6 (Homo sapiens, UniProt P17509 132-218)
Sequence of HOXB6 (P17509 132-218): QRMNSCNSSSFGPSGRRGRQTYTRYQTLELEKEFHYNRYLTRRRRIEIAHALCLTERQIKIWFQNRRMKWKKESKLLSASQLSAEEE

PITX2 = PITX2 (Homo sapiens, UniProt Q99697 72-157)

Sequence of CRX (Homo sapiens, UniProt O43186 26-111) (O43186 26-111): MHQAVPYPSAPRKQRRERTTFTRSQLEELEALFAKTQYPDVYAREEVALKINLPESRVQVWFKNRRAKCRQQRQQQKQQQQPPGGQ
Sequence of CRX (Homo sapiens, UniProt O43186 26-111, E42D) (O43186 26-111 E42D): as the sequence (O43186 26-111) above, with E17D counted along it
Sequence of CRX (Homo sapiens, UniProt O43186 26-111, R41L) (O43186 26-111 R41L): as the sequence (O43186 26-111) above, with R16L counted along it

GCTATTTA
binding signal (CRX [1]): 10.3 upbm affinity estimate (log intensity, higher = more binding, comparable within an allelic series) | binding signal (CRX [2]): 10.1 upbm affinity estimate (log intensity, higher = more binding, comparable within an allelic series) | binding signal (CRX [3]): 10 upbm affinity estimate (log intensity, higher = more binding, comparable within an allelic series)

ACTGCAGT
binding signal (CRX [1]): 8.23 upbm affinity estimate (log intensity, higher = more binding, comparable within an allelic series) | binding signal (CRX [2]): 8.32 upbm affinity estimate (log intensity, higher = more binding, comparable within an allelic series) | binding signal (CRX [3]): 8.4 upbm affinity estimate (log intensity, higher = more binding, comparable within an allelic series)

AGAAGGAG
binding signal (CRX [1]): 8.23 upbm affinity estimate (log intensity, higher = more binding, comparable within an allelic series) | binding signal (CRX [2]): 8.28 upbm affinity estimate (log intensity, higher = more binding, comparable within an allelic series) | binding signal (CRX [3]): 8.25 upbm affinity estimate (log intensity, higher = more binding, comparable within an allelic series)

GCTGCCGA
binding signal (NKX2-4 [4]): 9.14 upbm affinity estimate (log intensity, higher = more binding, comparable within an allelic series) | binding signal (HOXC9 [5]): 9.65 upbm affinity estimate (log intensity, higher = more binding, comparable within an allelic series) | binding signal (NKX2-4 [6]): 9.11 upbm affinity estimate (log intensity, higher = more binding, comparable within an allelic series) | binding signal (NKX2-4 [7]): 9.11 upbm affinity estimate (log intensity, higher = more binding, comparable within an allelic series) | binding signal (NKX2-6): 9.17 upbm affinity estimate (log intensity, higher = more binding, comparable within an allelic series) | binding signal (HOXC9 [8]): 9.69 upbm affinity estimate (log intensity, higher = more binding, comparable within an allelic series) | binding signal (ALX1 [9]): 6.5 upbm affinity estimate (log intensity, higher = more binding, comparable within an allelic series) | binding signal (HOXC9 [10]): 9.57 upbm affinity estimate (log intensity, higher = more binding, comparable within an allelic series) | binding signal (ALX1 [11]): 6.4 upbm affinity estimate (log intensity, higher = more binding, comparable within an allelic series) | binding signal (NKX2-4 [12]): 9.29 upbm affinity estimate (log intensity, higher = more binding, comparable within an allelic series) | binding signal (HOXC9 [13]): 9.8 upbm affinity estimate (log intensity, higher = more binding, comparable within an allelic series) | binding signal (ALX1 [14]): 6.43 upbm affinity estimate (log intensity, higher = more binding, comparable within an allelic series)

CAGGTGCG
binding signal (CRX [1]): 8.4 upbm affinity estimate (log intensity, higher = more binding, comparable within an allelic series) | binding signal (CRX [2]): 8.3 upbm affinity estimate (log intensity, higher = more binding, comparable within an allelic series) | binding signal (CRX [3]): 8.29 upbm affinity estimate (log intensity, higher = more binding, comparable within an allelic series)

CAGGCTAG
binding signal (CRX [1]): 8.3 upbm affinity estimate (log intensity, higher = more binding, comparable within an allelic series) | binding signal (CRX [2]): 8.21 upbm affinity estimate (log intensity, higher = more binding, comparable within an allelic series) | binding signal (CRX [3]): 8.16 upbm affinity estimate (log intensity, higher = more binding, comparable within an allelic series)

GGGCTCCA
binding signal (CRX [1]): 8.35 upbm affinity estimate (log intensity, higher = more binding, comparable within an allelic series) | binding signal (CRX [2]): 8.31 upbm affinity estimate (log intensity, higher = more binding, comparable within an allelic series) | binding signal (CRX [3]): 8.31 upbm affinity estimate (log intensity, higher = more binding, comparable within an allelic series)

ACACGCCC
binding signal (CRX [1]): 8.11 upbm affinity estimate (log intensity, higher = more binding, comparable within an allelic series) | binding signal (CRX [2]): 8.24 upbm affinity estimate (log intensity, higher = more binding, comparable within an allelic series) | binding signal (CRX [3]): 8.26 upbm affinity estimate (log intensity, higher = more binding, comparable within an allelic series)

CCCTGCGC
binding signal (NKX2-4 [4]): 9.21 upbm affinity estimate (log intensity, higher = more binding, comparable within an allelic series) | binding signal (SIX6 [15]): 8.93 upbm affinity estimate (log intensity, higher = more binding, comparable within an allelic series) | binding signal (SIX6 [16]): 8.85 upbm affinity estimate (log intensity, higher = more binding, comparable within an allelic series) | binding signal (NKX2-4 [6]): 9.11 upbm affinity estimate (log intensity, higher = more binding, comparable within an allelic series) | binding signal (SIX6 [17]): 8.92 upbm affinity estimate (log intensity, higher = more binding, comparable within an allelic series) | binding signal (SIX6 [18]): 8.96 upbm affinity estimate (log intensity, higher = more binding, comparable within an allelic series) | binding signal (SIX6 [19]): 8.94 upbm affinity estimate (log intensity, higher = more binding, comparable within an allelic series) | binding signal (NKX2-4 [7]): 9.27 upbm affinity estimate (log intensity, higher = more binding, comparable within an allelic series) | binding signal (SIX6 [20]): 8.96 upbm affinity estimate (log intensity, higher = more binding, comparable within an allelic series) | binding signal (SIX6 [21]): 8.9 upbm affinity estimate (log intensity, higher = more binding, comparable within an allelic series) | binding signal (SIX6 [22]): 8.89 upbm affinity estimate (log intensity, higher = more binding, comparable within an allelic series) | binding signal (SIX6 [23]): 8.98 upbm affinity estimate (log intensity, higher = more binding, comparable within an allelic series) | binding signal (SIX6 [24]): 8.88 upbm affinity estimate (log intensity, higher = more binding, comparable within an allelic series) | binding signal (SIX6 [25]): 9 upbm affinity estimate (log intensity, higher = more binding, comparable within an allelic series) | binding signal (NKX2-4 [12]): 9.27 upbm affinity estimate (log intensity, higher = more binding, comparable within an allelic series) | binding signal (SIX6 [26]): 8.86 upbm affinity estimate (log intensity, higher = more binding, comparable within an allelic series) | binding signal (SIX6 [27]): 8.88 upbm affinity estimate (log intensity, higher = more binding, comparable within an allelic series)

AGAGGGCC
binding signal (NKX2-4 [4]): 11.7 upbm affinity estimate (log intensity, higher = more binding, comparable within an allelic series) | binding signal (HOXB9 [28]): 8.51 upbm affinity estimate (log intensity, higher = more binding, comparable within an allelic series) | binding signal (NKX2-4 [6]): 12 upbm affinity estimate (log intensity, higher = more binding, comparable within an allelic series) | binding signal (NKX2-4 [7]): 11.7 upbm affinity estimate (log intensity, higher = more binding, comparable within an allelic series) | binding signal (HOXB9 [29]): 8.69 upbm affinity estimate (log intensity, higher = more binding, comparable within an allelic series) | binding signal (NKX2-4 [12]): 11.9 upbm affinity estimate (log intensity, higher = more binding, comparable within an allelic series) | binding signal (HOXB9 [30]): 8.57 upbm affinity estimate (log intensity, higher = more binding, comparable within an allelic series)

ATAATATC
binding signal (CRX [1]): 11.2 upbm affinity estimate (log intensity, higher = more binding, comparable within an allelic series) | binding signal (CRX [2]): 10.9 upbm affinity estimate (log intensity, higher = more binding, comparable within an allelic series) | binding signal (CRX [3]): 10.8 upbm affinity estimate (log intensity, higher = more binding, comparable within an allelic series) | binding signal (HOXB6): 10.8 upbm affinity estimate (log intensity, higher = more binding, comparable within an allelic series)

CGCTAATC
binding signal (CRX [1]): 12.8 upbm affinity estimate (log intensity, higher = more binding, comparable within an allelic series) | binding signal (PITX2): 12.2 upbm affinity estimate (log intensity, higher = more binding, comparable within an allelic series) | binding signal (CRX [3]): 12.3 upbm affinity estimate (log intensity, higher = more binding, comparable within an allelic series)

GGAGACCC
binding signal (CRX [1]): 8.12 upbm affinity estimate (log intensity, higher = more binding, comparable within an allelic series) | binding signal (CRX [2]): 8.25 upbm affinity estimate (log intensity, higher = more binding, comparable within an allelic series) | binding signal (CRX [3]): 8.36 upbm affinity estimate (log intensity, higher = more binding, comparable within an allelic series)

TAAGATTA
binding signal (CRX [1]): 12.8 upbm affinity estimate (log intensity, higher = more binding, comparable within an allelic series) | binding signal (CRX [2]): 12.6 upbm affinity estimate (log intensity, higher = more binding, comparable within an allelic series) | binding signal (CRX [3]): 12.4 upbm affinity estimate (log intensity, higher = more binding, comparable within an allelic series)
